Consider 28 compounds from PubChem BioAssay (NCATS).

Experiment [1] in a line: Validation screen for small molecules that induce DNA re-replication in SW480 colon adenocarcinoma cells (AID 504364). Summed up:
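SW480 cells seeded at 250 per well were exposed to compound or DMSO for 48 hr at 37 C, 5% CO2, then stained with Hoechst for 40 min. DNA content per nucleus was imaged (405 nm ex, 500-530 nm em).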

For experiment [2], the target named is Peptidyl-prolyl cis-trans isomerase NIMA-interacting 1 (Homo sapiens) (UniProt Q13526). Kind of experiment: qHTS Validation Assay to Find Inhibitors of Pin1 (AID 504536; active means well fitted inhibition curve with a large enough effect in the polarisation, with a control signal flat, not every such curve was filed as active; the % refers to the polarisation). In short, it runs like this:
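Fluorescence polarization competition: compounds (titration) displace HiFluor-488-labeled Pin1-1b peptide from Pin1 (0.3 uM final) in pH 7.5 HEPES buffer with DTT, 10 min at room temperature; %Activity normalized to no-enzyme wells, curves fitted.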

Experiment [3] addresses Phosphoglycerate kinase, glycosomal (Trypanosoma brucei brucei) (UniProt P07378). Kind of experiment: qHTS Validation Assay to Find Inhibitors of Phosphoglycerate Kinase (AID 504547). In short, it runs like this:
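PGK activity was coupled to GAPDH (100nM final), which generates the unstable substrate 1,3-bisphosphoglycerate in-well. Reactions ran 60 minutes at room temperature in 100mM TEA pH 7.6, 5mM MgCl2, 0.01% Tween-20, then Kinase-Glo Plus luminescence was read.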

The target in experiment [4] is phosphoglycerate mutase (Leishmania major) (UniProt Q4Q090). Kind of experiment: qHTS Validation Assay to Find Inhibitors of Phosphoglycerate Mutase (AID 504548).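 Further: end-point luminescence from Kinase-GloPlus after the PGAM reaction; series mostly up to about 58 µM.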 In short, it runs like this:
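L. major PGAM (1.25nM final) was added to substrate buffer and pinned compound, incubated 45 minutes at room temperature, then Kinase-GloPlus added; luminescence read after 10 minutes. Buffer: 100 mM TEA pH 7.6, 5 mM MgCl2, 0.01% Tween-20.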
(qHTS replaces the single test concentration by a dilution series.)

Experiment [5] has as its target Ubiquitin carboxyl-terminal hydrolase 1 (Homo sapiens) (UniProt O94782). Nature of the experiment: Inhibitors of USP1/UAF1: Pilot qHTS (AID 504865).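 Further: rhodamine fluorescence freed from ubiquitin-rhodamine substrate followed over time; top concentration of the series differs between compounds; nearly all actives have a fitted effect of over 35% in size.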 Summed up:
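Enzyme-free wells gave the negative control, while test wells held 1nM USP1/UAF1 preincubated with compound for 15 min at room temperature. Ub-Rho at 150nM final started the reaction, and fluorescence at 480/540 nm was recorded kinetically.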

Experiment [6] can be described thus: qHTS for Inhibitors of ATXN expression: Validation of Cytotoxic Assay (AID 588349). Summed up:
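HEK293 cells were dosed with titrated compounds for 72 hr at 37 degrees C. Viability was read by CellTiter Glo luminescence, with intracellular ATP as the marker of cell survival.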

Experiment [7] in a line: qHTS for Inhibitors of ATXN expression: Validation (AID 588378). Further: nearly all actives have a fitted effect of over 75% in size. Further: potency means the concentration at half of the fitted maximal effect. In short, it runs like this:
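After a 2 h attachment and 24 h compound incubation, HEK293-ATXN2-FFLuc wells are read for fluorescence at 405 nm excitation/525 nm emission as a viability measure, then for Bright-Glo luminescence reflecting ATXN2 expression.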

Experiment [8] addresses DNA dC->dU-editing enzyme APOBEC-3G (Homo sapiens) (UniProt Q9HC16). Nature of the experiment: qHTS for inhibitors of Vif-A3G interactions: Validation (AID 588379). In short, it runs like this:
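HeLa cells stably expressing Vif and A3G-eYFP, 700 cells/well, incubated overnight at 37 deg C, then exposed to compound overnight at 37 deg C. Inhibition of Vif-mediated degradation read as increased yellow fluorescence (Ex 488/Em 500-530) by laser-scanning cytometry.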

In experiment [9] the target is Estrogen receptor (Homo sapiens) (UniProt P03372). Kind of experiment: qHTS assay for small molecule antagonists of estrogen receptor alpha signaling (AID 588513; active means well fitted curve in the direction sought with a large enough effect in the signal ratio, with a control signal flat, not every such curve was filed as active; the % refers to the signal ratio). Summed up: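 Antagonist-mode qHTS in ER-alpha-UAS-bla HEK 293 cells: compound titration, 0.5nM estradiol for 18 h, CCF4 fluorescence, Hill-derived IC50.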
The target is the same in experiment [10]. Nature of the experiment: qHTS assay for small molecule agonists of estrogen receptor alpha signaling (AID 588514; calls by dose curve; further: nearly all actives have a fitted effect of over 70% in size). Summed up: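 ER-alpha-UAS-bla GripTite HEK 293 cells in medium with 2% charcoal/dextran-treated FBS were treated with compound titrations at 37 C for 18 hrs; beta-lactamase reporter read by CCF4 fluorescence after 2 hrs at RT.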

The structures appear in SMILES notation. Inconclusive results are not listed. Activity calls are given as the source filed them. Unless noted, the call rests on the fitted dose curve; in most records, active means well fitted curve in the direction sought with a large enough effect; inconclusive means small, poorly fitted or top-dose-only effect, or another doubt; inactive means no such curve, though single readings can be large; an effect the other way counts as inactive or inconclusive.

Chain of Estrogen receptor (Homo sapiens) (P03372 whole entry, looked up): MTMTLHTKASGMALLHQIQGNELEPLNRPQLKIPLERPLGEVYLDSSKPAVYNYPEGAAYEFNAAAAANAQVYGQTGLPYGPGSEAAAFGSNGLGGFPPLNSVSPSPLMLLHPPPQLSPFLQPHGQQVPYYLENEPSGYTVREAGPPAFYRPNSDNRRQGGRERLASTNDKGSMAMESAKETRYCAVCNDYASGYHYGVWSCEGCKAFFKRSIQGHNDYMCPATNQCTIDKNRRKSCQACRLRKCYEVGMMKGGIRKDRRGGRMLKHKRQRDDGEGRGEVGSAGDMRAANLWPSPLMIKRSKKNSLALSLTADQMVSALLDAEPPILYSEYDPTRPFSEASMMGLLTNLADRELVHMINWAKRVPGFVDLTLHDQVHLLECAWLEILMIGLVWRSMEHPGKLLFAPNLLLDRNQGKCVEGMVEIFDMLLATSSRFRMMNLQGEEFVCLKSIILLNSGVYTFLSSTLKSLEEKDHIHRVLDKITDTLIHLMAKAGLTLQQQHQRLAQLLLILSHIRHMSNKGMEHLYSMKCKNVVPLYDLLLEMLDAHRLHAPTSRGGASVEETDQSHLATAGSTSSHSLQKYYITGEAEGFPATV
Chain of Phosphoglycerate kinase, glycosomal (Trypanosoma brucei brucei) (P07378 whole entry, looked up): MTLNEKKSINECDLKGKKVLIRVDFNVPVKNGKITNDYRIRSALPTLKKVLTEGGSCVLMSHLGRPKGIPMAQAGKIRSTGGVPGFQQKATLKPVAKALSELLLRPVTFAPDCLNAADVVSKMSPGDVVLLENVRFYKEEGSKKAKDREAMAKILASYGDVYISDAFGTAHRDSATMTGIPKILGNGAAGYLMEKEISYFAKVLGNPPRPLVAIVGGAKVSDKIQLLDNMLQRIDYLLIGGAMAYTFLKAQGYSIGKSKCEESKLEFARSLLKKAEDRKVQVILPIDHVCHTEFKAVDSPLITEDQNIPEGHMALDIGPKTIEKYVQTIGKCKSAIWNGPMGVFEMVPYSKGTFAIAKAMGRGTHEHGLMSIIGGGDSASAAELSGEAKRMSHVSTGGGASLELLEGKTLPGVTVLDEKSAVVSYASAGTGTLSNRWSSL
Chain of Peptidyl-prolyl cis-trans isomerase NIMA-interacting 1 (Homo sapiens) (Q13526 whole entry, looked up): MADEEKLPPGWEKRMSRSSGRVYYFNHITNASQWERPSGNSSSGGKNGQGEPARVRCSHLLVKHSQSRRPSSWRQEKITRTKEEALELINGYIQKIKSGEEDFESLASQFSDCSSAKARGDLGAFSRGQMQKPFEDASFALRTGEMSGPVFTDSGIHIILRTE
Chain of phosphoglycerate mutase (Leishmania major) (Q4Q090 1-553): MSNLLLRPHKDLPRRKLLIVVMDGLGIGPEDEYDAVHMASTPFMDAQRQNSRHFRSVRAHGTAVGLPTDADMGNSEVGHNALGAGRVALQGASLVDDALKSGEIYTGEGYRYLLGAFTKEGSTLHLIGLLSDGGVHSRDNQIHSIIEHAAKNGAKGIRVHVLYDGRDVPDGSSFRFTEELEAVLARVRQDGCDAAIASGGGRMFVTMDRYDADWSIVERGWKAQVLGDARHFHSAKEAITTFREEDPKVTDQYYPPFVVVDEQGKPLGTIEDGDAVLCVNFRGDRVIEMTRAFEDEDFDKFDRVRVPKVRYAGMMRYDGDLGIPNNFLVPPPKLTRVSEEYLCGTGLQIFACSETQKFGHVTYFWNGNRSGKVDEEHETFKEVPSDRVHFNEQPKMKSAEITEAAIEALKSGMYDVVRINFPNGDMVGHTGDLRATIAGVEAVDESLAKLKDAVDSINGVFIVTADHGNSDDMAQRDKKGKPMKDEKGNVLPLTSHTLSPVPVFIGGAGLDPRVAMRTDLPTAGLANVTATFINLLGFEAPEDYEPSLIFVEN
Chain of DNA dC->dU-editing enzyme APOBEC-3G (Homo sapiens) (Q9HC16 whole entry, looked up): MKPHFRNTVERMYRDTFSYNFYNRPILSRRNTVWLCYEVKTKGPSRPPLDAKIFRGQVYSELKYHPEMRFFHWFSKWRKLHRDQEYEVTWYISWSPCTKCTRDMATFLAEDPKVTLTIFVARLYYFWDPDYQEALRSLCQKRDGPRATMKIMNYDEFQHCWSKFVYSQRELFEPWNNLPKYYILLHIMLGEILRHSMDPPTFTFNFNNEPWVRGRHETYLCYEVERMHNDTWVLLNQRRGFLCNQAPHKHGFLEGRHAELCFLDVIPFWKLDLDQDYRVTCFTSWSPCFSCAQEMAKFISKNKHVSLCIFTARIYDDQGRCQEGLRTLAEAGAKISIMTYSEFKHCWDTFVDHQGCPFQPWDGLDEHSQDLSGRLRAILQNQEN
Chain of Ubiquitin carboxyl-terminal hydrolase 1 (Homo sapiens) (O94782 whole entry, looked up): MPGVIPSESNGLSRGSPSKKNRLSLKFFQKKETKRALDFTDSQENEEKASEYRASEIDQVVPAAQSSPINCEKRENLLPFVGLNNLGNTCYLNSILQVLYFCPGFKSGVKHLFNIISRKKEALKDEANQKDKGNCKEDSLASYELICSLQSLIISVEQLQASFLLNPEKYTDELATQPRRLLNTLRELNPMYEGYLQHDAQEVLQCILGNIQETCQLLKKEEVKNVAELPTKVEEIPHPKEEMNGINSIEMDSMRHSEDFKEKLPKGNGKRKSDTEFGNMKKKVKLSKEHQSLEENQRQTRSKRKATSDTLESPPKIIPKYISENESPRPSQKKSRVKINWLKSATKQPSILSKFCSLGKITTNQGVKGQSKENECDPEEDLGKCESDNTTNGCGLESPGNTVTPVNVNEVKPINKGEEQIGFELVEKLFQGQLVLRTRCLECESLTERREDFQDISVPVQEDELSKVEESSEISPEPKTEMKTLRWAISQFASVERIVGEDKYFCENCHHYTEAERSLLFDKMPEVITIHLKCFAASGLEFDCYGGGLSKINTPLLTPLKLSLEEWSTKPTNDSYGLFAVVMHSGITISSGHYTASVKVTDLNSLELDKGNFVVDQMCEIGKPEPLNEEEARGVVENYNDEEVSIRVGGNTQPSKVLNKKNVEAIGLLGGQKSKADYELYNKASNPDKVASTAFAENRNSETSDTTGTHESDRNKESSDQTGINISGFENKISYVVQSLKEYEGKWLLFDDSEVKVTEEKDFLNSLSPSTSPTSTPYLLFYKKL

With `O=C(O)CCCCCCCC(=O)O`, the result in experiment [1], in experiment [2], in experiment [3] and in experiment [4] was inactive. The Potency entry in experiment [5], in [6] and in [7] was “inactive” in each case.

Turning to `CC(C)[N+](C)(CCOC(=O)C1c2ccccc2Oc2ccccc21)C(C)C`, the compound was classed as inactive in experiment [1], in experiment [2], in experiment [3] and in [4]. Also, the Potency result in experiment [5] and in experiment [7] was “inactive” throughout.

Consider `CCCN1C[C@H](CSC)C[C@@H]2c3cccc4[nH]cc(c34)C[C@H]21`, for which the result in experiment [1], in experiment [2], in experiment [3], in [4] and in [8] was inactive. The Potency entry in experiment [5], in experiment [6] and in experiment [7] was “inactive” in each case.

For the compound `Nc1c2c(nc3ccccc13)CCCC2O` (stereo not given), the outcome in experiment [1], in experiment [2], in [3] and in experiment [4] was inactive. For the same compound, the Potency entry in [5], in experiment [6] and in experiment [7] was “inactive” in each case.

For the compound `O=C1CC2(CCCC2)CC(=O)N1CCCCN1CCN(c2ncccn2)CC1`, the compound was called inactive in experiment [1], in experiment [2], in experiment [3], in [4] and in [8]. For the same compound, the Potency entry in experiment [5], in [6] and in [7] was “inactive” throughout.

In the case of `CN(C)CC/C=C1\c2ccccc2COc2ccccc21`, the outcome in experiment [1], in experiment [2], in experiment [3], in experiment [4] and in experiment [8] was inactive. Further, the Potency entry in [5] and in experiment [6] was “inactive” each time.

Take `CCn1ccnc1CC1COc2ccccc2O1` (stereo not given): the result in [1], in [2], in experiment [3] and in experiment [4] was inactive. Moreover, the Potency entry in [5], in experiment [6] and in [7] was “inactive” each time.

Take `O=c1[nH]c(=O)n([C@H]2C[C@H](O)[C@@H](CO)O2)cc1Br`: the compound was classed as inactive in [1], in experiment [2], in [3], in experiment [4], in experiment [8] and in experiment [9]. Also, the Potency result in experiment [5], in [6], in experiment [7] and in [10] was “inactive” each time.

As to `NC(N)=NC(=O)Cc1c(Cl)cccc1Cl`, the compound was classed as inactive in experiment [1], in [2], in experiment [3], in experiment [4] and in [8]. Further, the Potency entry in [5], in [6] and in experiment [7] was “inactive” each time.

Regarding `N[C@@H](COP(=O)(O)O)C(=O)O`, the call in [1], in experiment [2], in experiment [3], in [4] and in experiment [8] was inactive. Moreover, the Potency result in experiment [5], in experiment [6] and in experiment [7] was “inactive” each time.

On to `Cc1scc2c1N(C(=O)CN1CCN(C)CC1)c1ccccc1NC2=O`, for which the compound was classed as inactive in experiment [1], in experiment [2], in experiment [3], in experiment [4] and in experiment [8]. The Potency result in experiment [5], in experiment [6] and in experiment [7] was “inactive” in each case.

`CN=C(NC#N)NCCSCc1nc[nH]c1C`: the call in experiment [1], in experiment [2], in experiment [3], in [4], in [8] and in [9] was inactive. Besides, the Potency result in experiment [5], in experiment [6], in experiment [7] and in experiment [10] was “inactive” each time.

For the compound `CN1CCN(CC(=O)N2c3ccccc3C(=O)Nc3cccnc32)CC1`, the call in [1], in experiment [2], in [3], in experiment [4] and in experiment [8] was inactive. The Potency entry in [5], in experiment [6] and in [7] was “inactive” throughout.

`CN(C)CCN(Cc1cccs1)c1ccccn1`: the call in experiment [1], in [2], in [3] and in experiment [4] was inactive. Also, the Potency entry in experiment [5] and in experiment [7] was “inactive” throughout.

For `CC(C)NCC(O)c1cc(O)cc(O)c1` (stereo not given), the result in experiment [1], in [2], in [3] and in experiment [4] was inactive. The Potency entry in experiment [5] and in experiment [7] was “inactive” in each case.

As to `O=C(CCCN1CCC(O)(c2cccc(C(F)(F)F)c2)CC1)c1ccc(F)cc1`, the call in experiment [1] and in experiment [2] was inactive. Further, the Potency result in experiment [5] and in [6] was “inactive” throughout.

As to `C[C@H](CS)C(=O)N1CCC[C@H]1C(=O)O`, the outcome in [1], in experiment [2], in [3] and in experiment [4] was inactive. Moreover, the Potency result in experiment [6] and in [7] was “inactive” each time.

Consider `Cc1ccc(Cl)c(Nc2ccccc2C(=O)O)c1Cl`, for which the result in [1], in [3] and in experiment [4] was inactive. The Potency entry in experiment [5], in experiment [6] and in experiment [7] was “inactive” throughout.

As to `COc1ccc([C@@H]2Sc3ccccc3N(CCN(C)C)C(=O)[C@@H]2OC(C)=O)cc1`, the result in experiment [1], in [2], in experiment [3], in experiment [4] and in experiment [8] was inactive. The Potency entry in [5] and in experiment [7] was “inactive” each time.

Take `C[N+](C)(C)CCCCCCCCCC[N+](C)(C)C`: the outcome in experiment [1], in experiment [2], in [3] and in [4] was inactive. Also, the Potency entry in experiment [5] and in experiment [7] was “inactive” in each case.

Turning to `O=C(O)CN(CCN(CC(=O)O)CC(=O)O)CCN(CC(=O)O)CC(=O)O`, the compound was classed as inactive in experiment [1], in [2], in experiment [3] and in experiment [4]. Further, the Potency entry in experiment [5] and in experiment [7] was “inactive” each time.

Consider `CCN(CC)CC(=O)Nc1c(C)cccc1C`, for which the call in experiment [1], in [2], in [3] and in experiment [4] was inactive. For the same compound, in experiment [7], the Potency entry is “inactive”.

On to `C[C@]12C=CC(=O)C=C1CC[C@H]1[C@@H]3C[C@@H](O)[C@](O)(C(=O)CO)[C@@]3(C)C[C@H](O)[C@@]12F`, for which the outcome in [1], in [2], in experiment [3], in [4] and in experiment [9] was inactive. Also, the Potency result in [5], in experiment [7] and in experiment [10] was “inactive” throughout.

On to `CCCNC(C)C(=O)Nc1ccccc1C` (stereo not given), for which the result in [1], in experiment [2], in experiment [3] and in experiment [4] was inactive. For the same compound, the Potency result in [5] and in experiment [7] was “inactive” in each case.

`CN/C(=C\[N+](=O)[O-])NCCSCc1ccc(CN(C)C)o1`: the result in experiment [1], in [2], in experiment [3], in experiment [4] and in experiment [8] was inactive. Besides, the Potency result in experiment [5] and in experiment [7] was “inactive” in each case.

Turning to `C[n+]1cc2c3c(ccc2c2ccc4cc5c(cc4c21)OCO5)OCO3`, the call in [1], in [2], in experiment [3] and in experiment [4] was inactive. Also, the Potency result in experiment [5] was “inactive”. Moreover, the Potency in [7] was 6.31 µM (active).

As to `NC(=O)N1c2ccccc2C=Cc2ccccc21`, the compound was classed as inactive in experiment [1], in experiment [2], in experiment [3], in experiment [4] and in [9]. Further, the Potency result in experiment [5], in experiment [7] and in [10] was “inactive” in each case.

On to `C#CCN(C)CCCOc1ccc(Cl)cc1Cl`, for which the compound was called inactive in experiment [1], in experiment [3] and in experiment [4]. In addition, the Potency entry in experiment [5], in [6] and in experiment [7] was “inactive” each time.
